Inconclusive results are not listed. The source made the active and inactive calls. Unless noted, the call rests on the fitted dose curve; in most records, active means well fitted curve in the direction sought with a large enough effect in the repeat runs; inconclusive means weak or mixed curves; inactive means no such curve, though single readings can be large; an effect the other way counts as inactive or inconclusive.

Here are results for seven compounds from PubChem BioAssay (Tox21).

The nature of experiment [1]: qHTS assay to identify small molecule agonists of the estrogen receptor alpha (ER-alpha) signaling pathway in the presence of an antagonist - cell viability counter screen (AID 1259386). Further: series mostly up to about 92 µM; nearly all actives have a fitted effect of over 30% in size. In outline:
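Compounds tested at 15 concentrations for 22 h at 37C alongside 10.0nM (final) ICI-182,780 antagonist, in VM7Luc4E2 cells grown in phenol red-free, charcoal-stripped medium. Viability read by CellTiter-Fluor fluorescence after 1 h reagent incubation.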

The target in experiment [2] is Progesterone receptor (Homo sapiens) (UniProt P06401). Put plainly: qHTS assay to identify small molecule agonists of the progesterone receptor (PR) signaling pathway (AID 1346784; calls by dose curve; further: nearly all actives have a fitted effect of over 30% in size). The essentials:
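The screen uses PR-UAS-bla HEK 293T cells in charcoal-stripped serum (2%). Compounds are applied for 16 hr at 37C after a 6 hr pre-incubation, and reporter activity is detected with a FRET beta-lactamase substrate after 2 hr at room temperature.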
(In general: qHTS replaces the single test concentration by a dilution series.)

Experiment [3] has the same target. Kind of experiment: qHTS assay to identify small molecule antagonists of the progesterone receptor (PR) signaling pathway (AID 1346795; active means well fitted inhibition curve with a large enough effect in the signal ratio in the repeat runs, not every such curve was filed as active; the % refers to the signal ratio; further: potency means the concentration at half of the fitted maximal effect). In outline:
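After 6 hr plating at 37C in 2% stripped-serum medium, PR-UAS-bla HEK293T cells got compounds, then 1 nM R5020. Sixteen hours later, LiveBLAzer substrate was applied for 2 hr at room temperature and fluorescence was recorded.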

Experiment [4] is described as follows: qHTS assay to identify small molecule antagonists of the progesterone receptor (PR) signaling pathway - cell viability counter screen (AID 1346798). Further: series mostly up to about 92 µM; nearly all actives have a fitted effect of over 50% in size. In outline:
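Viability was determined by ATP-based luminescence (CellTiter-Glo) in PR-UAS-bla HEK293T cells cultured in 2% charcoal-stripped serum and incubated 16 hr with compounds under R5020 stimulation.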

Experiment [5] in a line: qHTS assay to identify small molecule agonists of the progesterone receptor (PR) signaling pathway - cell viability counter screen (AID 1346799; calls by dose curve; further: nearly all actives have a fitted effect of over 45% in size). The essentials: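 Viability was scored by ATP luminescence (CellTiter-Glo, 30 min, room temperature) in the same wells used for the reporter readout, after 16 hr compound exposure of PR-UAS-bla HEK293T cells.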
A short description of experiment [6]: qHTS assay to identify small molecule antagonists of the TGF-beta/Smad signaling pathway - cell viability counter screen (AID 1346824). Further: nearly all actives have a fitted effect of over 50% in size. The essentials:
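SBE-bla HEK 293T cells, incubated overnight, then compound plus 0.25 ng/mL TGF-beta1 (stock added) for 5 hr at 37 C. Viability was read in the same wells by CellTiter-Glo luminescence after 30 min at room temperature.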

Experiment [7] can be described thus: qHTS assay to identify small molecule agonists of the TGF-beta/Smad signaling pathway - cell viability counter screen (AID 1346829). Further: top concentration of the series differs between compounds; nearly all actives have a fitted effect of over 45% in size. In outline:
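In parallel with the Smad reporter read, viability of HEK 293T cells stably carrying SBE-bla is quantified by ATP luminescence following 5 hr compound treatment.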

A short description of experiment [8]: qHTS assay to identify small molecule agonists of the TGF-beta/Smad signaling pathway (AID 1346859; active means well fitted activation curve with a large enough effect in the signal ratio in the repeat runs, not every such curve was filed as active; the % refers to the signal ratio; further: series mostly up to about 77 µM). The essentials: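 Dual-wavelength fluorescence (460/530 nm emission) quantified beta-lactamase expression under the Smad binding element in HEK 293T cells following 5 hr compound treatment at 37 C.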
Experiment [9] is described as follows: Human pregnane X receptor (PXR) small molecule agonists, qHTS cell viability counter screen (AID 1346977). Further: nearly all actives have a fitted effect of over 50% in size. The essentials:
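HepG2 cells stably carrying the PXR-Luc reporter are cultured with 5% charcoal-stripped FBS and treated with compounds for 24hr. CellTiter-Fluor is added at 23hr and fluorescence is read after 1hr.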

The nature of experiment [10]: Caspase-3/7 induction in HepG2 cells by small molecules, qHTS assay (AID 1346978). Further: nearly all actives have a fitted effect of over 15% in size. The essentials: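 Wild-type HepG2 cells, 2,000/well, settled 5 hr at 37 C and 5% CO2, then compound-treated for 17 hr; caspase-3/7 activity read by luminescent Caspase-Glo 3/7 after 30 min at room temperature.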
Experiment [11] is described as follows: Caspase-3/7 induction in CHO-K1 cells by small molecules, qHTS cell viability counter screen (AID 1346979). Further: nearly all actives have a fitted effect of over 35% in size. The essentials:
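Seeding: 1,500 CHO-K1 cells/well. Rest: 5hr, 37C. Treatment: compounds in DMSO, 16hr. Read: CellTiter-Fluor, 1hr, fluorescence.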

Experiment [12] in a line: Caspase-3/7 induction in CHO-K1 cells by small molecules, qHTS assay (AID 1346980). Further: nearly all actives have a fitted effect of over 15% in size. The essentials: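 Wild-type CHO-K1 cells exposed to compounds for 17hr at 37 C, 5% CO2. Caspase-3/7 activity then measured by Caspase-Glo 3/7 luminescence after 30min at room temperature.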
Experiment [13] is described as follows: Caspase-3/7 induction in HepG2 cells by small molecules, qHTS cell viability counter screen (AID 1346981). Further: series mostly up to about 92 µM; nearly all actives have a fitted effect of over 30% in size. In outline:
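CellTiter-Fluor fluorescence measured viability in the same wells used for Caspase-Glo 3/7. HepG2 (wild type) at 2,000 cells/well were pre-incubated 5 hr, dosed, and given reagent at 16 hr, with 1 hr further at 37C.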

The target of experiment [14] is Nuclear receptor subfamily 1 group I member 2 (Homo sapiens) (UniProt O75469). Put plainly: Human pregnane X receptor (PXR) small molecule agonists, qHTS assay (AID 1346982). Further: nearly all actives have a fitted effect of over 35% in size. Further: potency means the concentration at half of the fitted maximal effect. In outline: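 Agonist mode: luminescence from ONE-Glo after 24 h compound exposure at 37C in HepG2 cells carrying hPXR-responsive CYP3A4 luciferase, plated in charcoal-stripped serum medium 5 h beforehand.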

In experiment [15] the target is Acetylcholinesterase (Homo sapiens) (UniProt P22303). Kind of experiment: Acetylcholinesterase (AChE) small molecule antagonists: colormetric cell-based qHTS assay (AID 1347395; calls by dose curve; further: nearly all actives have a fitted effect of over 30% in size; further: potency means the concentration at half of the fitted maximal effect). In outline:
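Quantitative HTS in attached SH-SY5Y cells: 30 min compound exposure, then 90 min with acetylthiocholine and DTNB at 37 C; colour from thiocholine reports AChE activity.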

In experiment [16] the target is Thyrotropin-releasing hormone receptor (Homo sapiens) (UniProt P34981). Kind of experiment: qHTS assay to identify small molecule antagonists of the thyrotropin-releasing hormone receptor (TRHR) signaling pathway (AID 1346877; active means well fitted inhibition curve with a large enough effect in the repeat runs, not every such curve was filed as active; further: series mostly up to about 51 µM). The essentials:
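Antagonist mode: after a 5 min room-temperature compound exposure, cells were stimulated with 1 nM (final) TRH. Dye-loaded TRHR-HEK293 cells were used, and calcium-dependent fluorescence was followed for 3 min, with 15-point titrations run in triplicate.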

Experiment [17] has the same target. Kind of experiment: qHTS assay to identify small molecule agonists of the thyrotropin-releasing hormone receptor (TRHR) signaling pathway (AID 1346891; calls by dose curve;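 further: HEK293 cells expressing TRHR with calcium dye readout; series mostly up to about 58 µM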). The essentials:
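Kinetic fluorescence (3 min, 1 s intervals) reported intracellular calcium after compound transfer onto TRHR-Hek293 cells pre-loaded with dye for 2 h at 37 °C.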

In experiment [18] the target is Nuclear receptor subfamily 1 group I member 2 (Rattus norvegicus) (UniProt Q9R1A7). Kind of experiment: Rat pregnane X receptor (rPXR) activation by small molecules, qHTS assay (AID 1346983). Further: nearly all actives have a fitted effect of over 20% in size. As to conditions: rPXR luciferase reporter cells, One-Glo luminescence, 24 h; max activation: active compounds read high. The essentials:
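Cell-based rPXR activation assay: rPXR cells, 2,000 per well, rested 5hr at 37 C, then exposed to compounds in DMSO for 24 hr at 37 C. Luciferase activity read by One-Glo luminescence after 30 min at room temperature.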
On the % scale 0 is the no-effect control and ±100 the full control effect.

Sequence of Acetylcholinesterase (Homo sapiens) (P22303 whole entry, looked up): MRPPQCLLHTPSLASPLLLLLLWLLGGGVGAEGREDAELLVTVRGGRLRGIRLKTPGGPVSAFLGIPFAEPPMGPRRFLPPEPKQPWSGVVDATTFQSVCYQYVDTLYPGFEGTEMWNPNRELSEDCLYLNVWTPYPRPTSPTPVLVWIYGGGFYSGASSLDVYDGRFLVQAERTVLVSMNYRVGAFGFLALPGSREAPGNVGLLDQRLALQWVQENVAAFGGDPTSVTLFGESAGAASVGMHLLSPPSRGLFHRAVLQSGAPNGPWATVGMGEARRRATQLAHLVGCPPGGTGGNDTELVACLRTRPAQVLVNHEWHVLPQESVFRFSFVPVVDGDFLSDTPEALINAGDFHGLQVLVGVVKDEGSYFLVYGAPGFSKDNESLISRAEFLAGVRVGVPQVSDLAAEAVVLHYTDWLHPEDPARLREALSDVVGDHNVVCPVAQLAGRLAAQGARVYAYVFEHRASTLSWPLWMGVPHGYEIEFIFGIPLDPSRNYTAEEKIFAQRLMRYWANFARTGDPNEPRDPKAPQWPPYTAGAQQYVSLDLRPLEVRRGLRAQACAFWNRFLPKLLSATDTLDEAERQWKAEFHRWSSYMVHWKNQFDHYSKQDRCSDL
Sequence of Thyrotropin-releasing hormone receptor (Homo sapiens) (P34981 whole entry, looked up): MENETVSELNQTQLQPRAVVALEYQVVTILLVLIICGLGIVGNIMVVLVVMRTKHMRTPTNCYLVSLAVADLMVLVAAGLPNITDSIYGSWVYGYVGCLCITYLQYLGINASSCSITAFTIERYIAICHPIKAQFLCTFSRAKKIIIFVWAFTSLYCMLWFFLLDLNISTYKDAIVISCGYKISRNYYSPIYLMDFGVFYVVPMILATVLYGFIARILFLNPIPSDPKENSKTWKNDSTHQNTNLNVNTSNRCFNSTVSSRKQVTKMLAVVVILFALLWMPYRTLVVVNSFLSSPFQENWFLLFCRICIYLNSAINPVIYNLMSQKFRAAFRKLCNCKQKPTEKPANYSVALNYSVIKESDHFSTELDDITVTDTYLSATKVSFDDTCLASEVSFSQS
Sequence of Nuclear receptor subfamily 1 group I member 2 (Homo sapiens) (O75469 whole entry, looked up): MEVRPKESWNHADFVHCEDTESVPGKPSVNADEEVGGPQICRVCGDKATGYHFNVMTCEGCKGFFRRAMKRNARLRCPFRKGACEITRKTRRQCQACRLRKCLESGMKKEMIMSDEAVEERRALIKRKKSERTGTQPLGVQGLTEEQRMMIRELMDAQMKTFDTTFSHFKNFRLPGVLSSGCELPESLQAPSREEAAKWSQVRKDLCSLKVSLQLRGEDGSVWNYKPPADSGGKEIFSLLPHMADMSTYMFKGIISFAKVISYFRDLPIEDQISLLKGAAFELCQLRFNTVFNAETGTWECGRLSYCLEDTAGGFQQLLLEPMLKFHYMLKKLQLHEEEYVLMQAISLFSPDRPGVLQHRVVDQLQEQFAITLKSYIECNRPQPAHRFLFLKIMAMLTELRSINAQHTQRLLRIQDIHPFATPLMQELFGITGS
Sequence of Progesterone receptor (Homo sapiens) (P06401 whole entry, looked up): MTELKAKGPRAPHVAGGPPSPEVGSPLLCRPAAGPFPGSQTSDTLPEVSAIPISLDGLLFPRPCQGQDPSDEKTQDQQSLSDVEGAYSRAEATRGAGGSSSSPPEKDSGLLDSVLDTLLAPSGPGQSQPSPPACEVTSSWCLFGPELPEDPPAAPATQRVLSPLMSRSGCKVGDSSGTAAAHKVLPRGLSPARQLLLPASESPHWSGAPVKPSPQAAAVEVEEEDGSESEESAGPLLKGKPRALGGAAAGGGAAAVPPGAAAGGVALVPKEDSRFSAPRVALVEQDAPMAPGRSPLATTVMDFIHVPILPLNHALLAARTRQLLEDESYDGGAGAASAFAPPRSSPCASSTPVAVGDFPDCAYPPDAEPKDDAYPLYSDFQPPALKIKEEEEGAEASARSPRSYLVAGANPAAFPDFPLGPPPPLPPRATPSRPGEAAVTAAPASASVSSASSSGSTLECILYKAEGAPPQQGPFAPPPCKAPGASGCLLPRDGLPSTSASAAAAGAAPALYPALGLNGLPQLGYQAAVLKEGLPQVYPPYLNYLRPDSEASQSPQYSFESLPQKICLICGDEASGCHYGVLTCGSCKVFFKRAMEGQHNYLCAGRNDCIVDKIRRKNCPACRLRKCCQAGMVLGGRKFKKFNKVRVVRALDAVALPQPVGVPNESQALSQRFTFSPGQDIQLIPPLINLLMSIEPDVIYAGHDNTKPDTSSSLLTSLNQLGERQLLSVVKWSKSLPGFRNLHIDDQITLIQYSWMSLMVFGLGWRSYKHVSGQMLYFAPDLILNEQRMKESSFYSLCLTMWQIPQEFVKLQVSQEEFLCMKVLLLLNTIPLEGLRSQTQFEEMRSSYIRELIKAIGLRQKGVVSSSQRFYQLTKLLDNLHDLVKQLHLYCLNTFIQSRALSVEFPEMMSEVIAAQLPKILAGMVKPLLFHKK
Sequence of Nuclear receptor subfamily 1 group I member 2 (Rattus norvegicus) (Q9R1A7 whole entry, looked up): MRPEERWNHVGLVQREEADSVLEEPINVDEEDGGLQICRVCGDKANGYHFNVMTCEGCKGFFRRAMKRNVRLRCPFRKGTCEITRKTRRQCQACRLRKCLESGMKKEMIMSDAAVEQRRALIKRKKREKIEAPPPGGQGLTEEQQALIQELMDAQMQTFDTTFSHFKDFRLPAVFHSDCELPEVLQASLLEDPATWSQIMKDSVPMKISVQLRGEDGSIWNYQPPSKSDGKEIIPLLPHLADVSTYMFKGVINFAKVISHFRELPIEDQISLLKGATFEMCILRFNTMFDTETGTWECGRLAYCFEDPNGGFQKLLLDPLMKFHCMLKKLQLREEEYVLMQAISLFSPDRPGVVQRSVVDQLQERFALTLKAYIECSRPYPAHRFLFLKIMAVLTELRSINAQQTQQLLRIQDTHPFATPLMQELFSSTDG

On to `O=NN(CCO)CCO`, for which the Potency entry in experiment [1], in [2], in experiment [3], in [4], in [5] and in [6] was “inactive” each time. Also, the Potency result in experiment [7], in experiment [9], in [10], in experiment [11], in experiment [12] and in [13] was “inactive” in each case. The Potency entry in experiment [14] and in experiment [15] was “inactive” each time. Moreover, the compound was called inactive in experiment [8].

For the compound `Cc1nn(-c2cc(NS(C)(=O)=O)c(Cl)cc2Cl)c(=O)n1C(F)F`, the Potency entry in [1], in [2], in [3], in experiment [4], in experiment [5] and in [6] was “inactive” each time. Further, the Potency entry in [7], in experiment [16], in [17], in [9], in experiment [10] and in experiment [11] was “inactive” each time. For the same compound, the Potency result in [12], in experiment [13], in experiment [14] and in experiment [15] was “inactive” throughout. Also, in experiment [8], the result was inactive.

In the case of `Brc1cccc(-c2ccccc2)c1`, the Potency result in experiment [1], in experiment [2], in [3], in experiment [4], in experiment [5] and in experiment [6] was “inactive” in each case. For the same compound, the Potency result in experiment [16], in experiment [17], in experiment [9], in experiment [10], in experiment [11] and in experiment [12] was “inactive” each time. Also, the Potency result in experiment [13] and in experiment [15] was “inactive” each time. In addition, in experiment [8], the compound was classed as inactive. The Potency in experiment [14] was 24.5 µM (active).

As to `Oc1ccc2[nH]cc(CCCCN3CC=C(c4ccccc4)CC3)c2c1`, the Potency entry in experiment [1], in experiment [2], in experiment [3], in [4], in experiment [5] and in [6] was “inactive” in each case. The Potency result in experiment [7], in experiment [10] and in experiment [12] was “inactive” each time. The max activation in [18] is 4.09% (inactive).

In the case of `CC(C)(C)c1ccc(OP(=O)(Oc2ccccc2)Oc2ccccc2)cc1`, the Potency entry in [1], in [2], in [4], in [5], in [6] and in experiment [7] was “inactive” each time. For the same compound, the Potency result in [16], in experiment [17], in experiment [10], in experiment [12] and in [13] was “inactive” each time. The Potency in experiment [3] is 21.8 µM (active); in experiment [14] it was 13.8 µM (active); in experiment [15], 31.9 µM (active).

Regarding `CC(Cc1ccc2c(c1)OCO2)NO` (centres undefined), the Potency result in [1], in experiment [2], in experiment [3], in experiment [4], in experiment [5] and in experiment [6] was “inactive” throughout. For the same compound, the Potency entry in experiment [7], in experiment [16], in experiment [17], in experiment [9], in [10] and in experiment [12] was “inactive” each time. The Potency entry in [13], in experiment [14] and in experiment [15] was “inactive” each time. Further, the compound was classed as inactive in experiment [8].

For `Nc1nc(N)nc(Cl)n1`, the Potency result in experiment [1], in experiment [2], in experiment [3], in experiment [4], in experiment [5] and in experiment [6] was “inactive” throughout. The Potency result in experiment [7], in experiment [17], in experiment [9], in experiment [10], in experiment [11] and in experiment [12] was “inactive” in each case. In addition, the Potency entry in [13], in experiment [14] and in experiment [15] was “inactive” throughout. In addition, the outcome in experiment [8] was inactive.
